The values that follow come from PubChem BioAssay (Tox21).

Where “and” joins values, the source holds several entries; their conditions need not be identical. Equal values may be shown once. Inconclusive results are not listed. Calls of active or inactive are those of the source. Unless noted, calls follow the shape of the dose curve; as a rule, active = well fitted curve in the direction sought with a large enough effect in the repeat runs; inconclusive = weak or mixed curves; inactive = no such curve, though single readings can be large; an effect the other way counts as inactive or inconclusive.

Test [1] can be described thus: qHTS assay to identify small molecule agonists of the peroxisome proliferator-activated receptor delta (PPARd) signaling pathway - cell viability counter screen (AID 743211). Also: nearly all actives have a fitted effect of over 55% in size. Also: potency is read from the fitted curve at half-maximal effect. In outline: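 qHTS cell viability: PPARd-bla HEK293H; 17 h cpd, 37C; CellTiter-Glo, luminescence at 30 min RT.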
The target in test [2] is Peroxisome proliferator-activated receptor delta (Homo sapiens) (UniProt Q03181). The test can be described thus: qHTS assay to identify small molecule agonists of the peroxisome proliferator-activated receptor delta (PPARd) signaling pathway (AID 743212; calls by dose curve;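 also: HEK293H cells with PPARd UAS beta-lactamase reporter GeneBLAzer system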). In outline: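 Beta-lactamase reporter read by fluorescence (LiveBLAzer B/G FRET, 2 h, room temperature). Test agents, in DMSO, incubated at 37 C with PPARd-bla HEK293H cells.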

The nature of test [3]: qHTS assay to identify small molecule antagonists of the peroxisome proliferator-activated receptor delta (PPARd) signaling pathway - cell viability counter screen (AID 743213). Also: nearly all actives have a fitted effect of over 50% in size. Also: potency is read from the fitted curve at half-maximal effect. In short, it runs like this: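 Luminescence from CellTiter-Glo, added after the bla read and incubated 30 min at room temperature, gives viability of HEK293H PPARd-bla cells exposed to compounds for 17 h at 37 C with 300 nM L165041.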

Test [4] concerns the target Peroxisome proliferator-activated receptor delta (Homo sapiens) (UniProt Q03181). The test can be described thus: qHTS assay to identify small molecule antagonists of the peroxisome proliferator-activated receptor delta (PPARd) signaling pathway (AID 743215; active = well fitted inhibition curve with a large enough effect in the signal ratio in the repeat runs, not every such curve was filed as active; the % refers to the signal ratio;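 also: cells stimulated with agonist L165041 at 300 nM final during compound exposure; series mostly up to about 62 µM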). In outline:
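Here, a reporter line (HEK293H, beta-lactamase under a UAS) measures PPARd signaling. Compounds are tested against agonist L165041 at 300 nM final concentration over 17 h at 37 C, with fluorescence read after substrate.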

Test [5] deals with Bile acid receptor (Homo sapiens) (UniProt Q96RI1). Nature of the test: qHTS assay to identify small molecule antagonists of the farnesoid-X-receptor (FXR) signaling pathway (AID 743217; active = well fitted inhibition curve with a large enough effect in the signal ratio in the repeat runs, not every such curve was filed as active; the % refers to the signal ratio). In short, it runs like this:
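Test compounds are pin-transferred onto FXR-bla HEK 293T cells, then chenodeoxycholic acid is added at 50 uM final. After 16 h at 37 °C, LiveBLAzer B/G substrate is applied for 2 h at room temperature and fluorescence read.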

A short description of test [6]: qHTS assay to identify small molecule agonists of the farnesoid-X-receptor (FXR) signaling pathway - cell viability counter screen (AID 743218). Also: nearly all actives have a fitted effect of over 45% in size. Also: potency is read from the fitted curve at half-maximal effect. In outline:
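Quantitative HTS counter screen measuring ATP-based viability via CellTiter-Glo luminescence in HEK 293T cells carrying a UAS-driven beta-lactamase reporter, after 16 h compound exposure at 37 C.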

In test [7] the target is Bile acid receptor (Homo sapiens) (UniProt Q96RI1). The test can be described thus: qHTS assay to identify small molecule agonists of the farnesoid-X-receptor (FXR) signaling pathway (AID 743220; active = well fitted activation curve with a large enough effect in the signal ratio in the repeat runs, not every such curve was filed as active; the % refers to the signal ratio). In outline:
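FXR-UAS-bla HEK 293T cells carrying a UAS-driven beta-lactamase reporter were plated for 5 h at 37C/5% CO2, then exposed to DMSO-dissolved Tox21 10K compounds for 16 h at 37C. A LiveBLAzer B/G FRET substrate was loaded for 2 h at room temperature before fluorescence reading.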

Test [8] in a line: qHTS assay to identify small molecule antagonists of the farnesoid-X-receptor (FXR) signaling pathway - cell viability counter screen (AID 743221; active = well fitted cell-killing curve with a large enough effect in the repeat runs, not every such curve was filed as active; also: nearly all actives have a fitted effect of over 50% in size; also: potency is read from the fitted curve at half-maximal effect). In outline: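 After a 5 h settling period, FXR-bla HEK 293T cells receive compound and chenodeoxycholic acid (50 uM final) and incubate 16 h at 37 C; CellTiter-Glo luminescence, read after 30 min at room temperature, reports cell viability.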

A short description of test [9]: qHTS assay to identify small molecule agonists of the vitamin D receptor (VDR) signaling pathway - cell viability counter screen (AID 743224). Also: nearly all actives have a fitted effect of over 50% in size. Also: potency is read from the fitted curve at half-maximal effect. In short, it runs like this: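 CellTiter-Glo viability readout on VDR-bla cells, measured after 16 h of compound treatment at 37C in the same wells.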
Test [10] is described as follows: qHTS assay to identify small molecule antagonists of the vitamin D receptor (VDR) signaling pathway - cell viability counter screen (AID 743225). Also: nearly all actives have a fitted effect of over 50% in size. Also: potency is read from the fitted curve at half-maximal effect. In short, it runs like this:
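Parallel cytotoxicity test: VDR-UAS-bla HEK 293T, 3 nM (final) 1-alpha,25-dihydroxyvitamin D3 with test compound, 16 h, 37C. Endpoint is CellTiter-Glo luminescence in the same wells.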

Test [11] is described as follows: qHTS assay to identify small molecule agonists of the endoplasmic reticulum stress response signaling pathway (AID 1159516; active = well fitted activation curve with a large enough effect in the signal ratio in the repeat runs, not every such curve was filed as active; the % refers to the signal ratio). In short, it runs like this:
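Fluorescence at 460 and 530 nm (405 nm excitation) reports beta-lactamase from an ER stress response element in HeLa cells treated 5 hr at 37 C.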

Test [12] can be described thus: qHTS assay to identify small molecule agonists of the endoplasmic reticulum stress response signaling pathway - cell viability counter screen (AID 1159517; calls by dose curve). In outline:
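Cytotoxicity of test compounds toward ESRE-bla HeLa cells was assessed after 5 hr exposure. The luminescent CellTiter-Glo signal was measured 30 min after reagent addition.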

The nature of test [13]: qHTS assay to identify small molecule antagonists of the retinoid-related orphan receptor gamma (ROR-gamma) signaling pathway - cell viability counter screen (AID 1159520). Also: nearly all actives have a fitted effect of over 50% in size. Also: potency is read from the fitted curve at half-maximal effect. In short, it runs like this:
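Tet-on ROR gamma CHO cells (1,000/well) were plated 4 hr, given compounds in DMSO for 2 hr at 37 C, then induced with 1 uM final doxycycline for 16 hr. Viability was read as ATP by CellTiter-Glo luminescence after 30 min.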

For test [14], the target named is Nuclear receptor ROR-gamma (Homo sapiens) (UniProt P51449). Nature of the test: qHTS assay to identify small molecule antagonists of the retinoid-related orphan receptor gamma (ROR-gamma) signaling pathway (AID 1159521; also: nearly all actives have a fitted effect of over 50% in size; also: potency is read from the fitted curve at half-maximal effect). In short, it runs like this:
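Decreased RORE-driven luciferase luminescence indicates antagonism. Tet-on RORγ CHO cells received compound, then 1 uM final doxycycline 2 h later; signal read after 16 h incubation.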

Test [15] can be described thus: qHTS assay to identify small molecule agonists of the AP-1 signaling pathway - cell viability counter screen (AID 1159525; calls by dose curve; also: nearly all actives have a fitted effect of over 55% in size; also: potency is read from the fitted curve at half-maximal effect). In short, it runs like this: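 Each titration point was normalised to DMSO and tetra n-octyl ammonium bromide controls. The read was Cell Titer Glo luminescence after 30 min at RT, following 5 h compound exposure of ME-180 AP-1-bla cells at 37 °C.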

The nature of test [16]: qHTS assay to identify small molecule agonists of the AP-1 signaling pathway (AID 1159526; calls by dose curve).
Test [17] concerns the target Retinoic acid receptor RXR-alpha (Homo sapiens) (UniProt P19793). Nature of the test: qHTS assay to identify small molecule agonists of the RXR signaling pathway (AID 1159527; calls by dose curve; also: nearly all actives have a fitted effect of over 35% in size). In short, it runs like this:
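16 hr incubation of compound-treated RXR-alpha-UAS-bla HEK 293T cells (2% charcoal-stripped FBS, 37 C) preceded a 2 hr room-temperature LiveBLAzer FRET substrate step and blue/green fluorescence measurement.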

Test [18] in a line: qHTS assay to identify small molecule agonists of the NFkB signaling pathway - cell viability counter screen (AID 1159515; calls by dose curve; also: nearly all actives have a fitted effect of over 55% in size; also: potency is read from the fitted curve at half-maximal effect). In short, it runs like this:
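Tox21 library compounds were tested for cytotoxicity against NFkB-bla ME-180 cells during a 5 hr exposure at 37 C. CellTiter-Glo luminescence served as the viability read-out.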

Test [19] deals with Vitamin D3 receptor (Homo sapiens) (UniProt P11473). The test can be described thus: qHTS assay to identify small molecule agonists of the vitamin D receptor (VDR) signaling pathway (AID 743222; calls by dose curve). In short, it runs like this: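 Tox21 cell reporter format: VDR-bla line, 16 h compound exposure in 5% CO2 at 37C, then fluorescence intensity after 2 h with LiveBLAzer B/G FRET substrate.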

The target is the same in test [20]. The test can be described thus: qHTS assay to identify small molecule antagonists of the vitamin D receptor (VDR) signaling pathway (AID 743223; active = well fitted inhibition curve with a large enough effect in the signal ratio in the repeat runs, not every such curve was filed as active; the % refers to the signal ratio). In outline:
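Reporter line VDR-bla; stimulus 1alpha,25-(OH)2 vitamin D3, 3 nM final; compound co-addition, 16 h 37C/5% CO2; LiveBLAzer B/G substrate 2 h RT; fluorescence intensity.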

Sequence of Retinoic acid receptor RXR-alpha (Homo sapiens) (P19793 whole entry, looked up): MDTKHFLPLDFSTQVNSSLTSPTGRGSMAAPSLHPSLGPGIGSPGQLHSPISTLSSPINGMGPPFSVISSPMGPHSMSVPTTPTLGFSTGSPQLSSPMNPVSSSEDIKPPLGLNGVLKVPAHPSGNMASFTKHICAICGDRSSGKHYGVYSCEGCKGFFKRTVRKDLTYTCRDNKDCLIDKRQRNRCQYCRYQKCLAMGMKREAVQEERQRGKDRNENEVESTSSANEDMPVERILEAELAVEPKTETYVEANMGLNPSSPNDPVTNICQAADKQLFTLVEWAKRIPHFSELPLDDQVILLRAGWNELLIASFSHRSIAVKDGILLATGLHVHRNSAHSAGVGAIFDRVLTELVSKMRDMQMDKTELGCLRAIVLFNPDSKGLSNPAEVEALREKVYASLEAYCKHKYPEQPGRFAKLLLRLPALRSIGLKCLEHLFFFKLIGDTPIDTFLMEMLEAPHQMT
Sequence of Vitamin D3 receptor (Homo sapiens) (P11473 whole entry, looked up): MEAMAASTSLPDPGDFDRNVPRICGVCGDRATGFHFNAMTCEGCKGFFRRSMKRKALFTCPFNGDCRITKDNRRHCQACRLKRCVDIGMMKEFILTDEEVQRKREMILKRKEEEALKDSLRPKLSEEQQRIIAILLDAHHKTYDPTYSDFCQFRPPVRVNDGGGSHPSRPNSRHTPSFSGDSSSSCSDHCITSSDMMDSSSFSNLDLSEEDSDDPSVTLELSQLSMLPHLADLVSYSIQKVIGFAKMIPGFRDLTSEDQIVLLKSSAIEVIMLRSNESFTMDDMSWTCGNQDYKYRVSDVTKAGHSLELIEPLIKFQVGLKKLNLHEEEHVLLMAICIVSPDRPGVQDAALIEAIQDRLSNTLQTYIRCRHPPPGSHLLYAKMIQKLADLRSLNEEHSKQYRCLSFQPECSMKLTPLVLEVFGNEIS
Sequence of Peroxisome proliferator-activated receptor delta (Homo sapiens) (Q03181 whole entry, looked up): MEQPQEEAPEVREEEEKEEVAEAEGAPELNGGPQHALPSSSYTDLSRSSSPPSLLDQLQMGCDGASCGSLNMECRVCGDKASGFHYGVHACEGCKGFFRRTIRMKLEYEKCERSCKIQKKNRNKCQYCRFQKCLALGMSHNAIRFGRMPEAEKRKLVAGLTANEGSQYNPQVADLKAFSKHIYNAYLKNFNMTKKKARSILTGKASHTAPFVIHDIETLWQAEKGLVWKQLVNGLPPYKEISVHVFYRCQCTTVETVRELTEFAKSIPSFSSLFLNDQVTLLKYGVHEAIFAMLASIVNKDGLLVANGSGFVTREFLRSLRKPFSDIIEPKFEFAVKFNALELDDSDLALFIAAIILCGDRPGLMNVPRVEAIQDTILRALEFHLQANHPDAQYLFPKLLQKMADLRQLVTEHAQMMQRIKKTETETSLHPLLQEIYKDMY
Sequence of Bile acid receptor (Homo sapiens) (Q96RI1 whole entry, looked up): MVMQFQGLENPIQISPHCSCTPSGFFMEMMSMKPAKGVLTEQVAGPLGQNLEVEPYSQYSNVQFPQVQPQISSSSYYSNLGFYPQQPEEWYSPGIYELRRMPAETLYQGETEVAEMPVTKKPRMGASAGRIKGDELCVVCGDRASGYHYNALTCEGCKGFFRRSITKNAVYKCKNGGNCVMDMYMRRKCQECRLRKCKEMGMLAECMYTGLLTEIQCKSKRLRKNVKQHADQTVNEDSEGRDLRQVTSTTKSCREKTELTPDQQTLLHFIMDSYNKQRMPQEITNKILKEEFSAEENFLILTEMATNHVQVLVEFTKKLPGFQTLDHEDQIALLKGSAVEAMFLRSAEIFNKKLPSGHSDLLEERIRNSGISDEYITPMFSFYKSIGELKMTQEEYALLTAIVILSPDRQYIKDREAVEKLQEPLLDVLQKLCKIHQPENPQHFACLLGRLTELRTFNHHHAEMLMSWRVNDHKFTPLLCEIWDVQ

Regarding `Cc1cc(C)c(C2=C(OC(=O)CC(C)(C)C)C3(CCCC3)OC2=O)c(C)c1`, the Potency entry in test [1], in test [2], in test [3], in test [4], in [5] and in test [6] was “inactive” throughout. The Potency result in test [8], in test [9], in test [10], in [11], in test [12] and in test [13] was “inactive” throughout. Besides, the Potency result in test [14], in [15] and in [16] was “inactive” in each case. Further, the outcome in test [7] and in [17] was inactive.

For `CC(=O)[O-].[Tl+]`, the Potency result in test [1], in [3], in [6], in [8], in [9] and in [10] was “inactive” throughout. In addition, the Potency result in [11], in test [12], in test [13], in test [15] and in test [16] was “inactive” throughout.

Turning to `CN(C)C(=S)[S-].CN(C)C(=S)[S-].[Cu+2]`, the Potency in test [1] was 0.946 µM (active); in test [3], 3.36 µM (active); in [6] it was 0.946 µM (active); in [8], 2.38 µM (active); in test [9], 1.5 µM (active); in test [10], 4.74 µM (active). The values for the Potency in test [18] and in [15] were 4.74 µM (active) and 6.7 µM (active), respectively.

As for `O=C(O)C1C2CCC(O2)C1C(=O)O` (stereo not given), the Potency result in test [1], in test [2], in test [3], in [4], in [6] and in test [8] was “inactive” each time. The Potency result in test [19], in test [20], in test [9], in [10], in [11] and in [12] was “inactive” each time. For the same molecule, the Potency entry in test [15] and in [16] was “inactive” each time. In addition, the Potency was 44.5 µM (active) in [13]; 13.9 µM (active) and 12.5 µM (active) in test [14]. The call in test [17] was inactive.

For the molecule `CCOP(=O)(NC(C)C)Oc1ccc(SC)c(C)c1` (stereo not given), the Potency entry in test [6], in [8], in test [19], in test [9] and in test [18] was “inactive” in each case. Besides, the Potency in test [14] was 9.69 µM (active).

Turning to `CCN`, the Potency result in [3], in test [6], in test [8], in test [10], in [11] and in test [12] was “inactive” in each case. The Potency result in test [13], in [14], in [15] and in test [16] was “inactive” in each case. Further, the molecule was classed as inactive in test [17].
